Experiment [1] in a line: endothelial E-selectin expression blockers – imaging, HUVEC, immunofluorescence, MLSMR starter and 10KST1 sets, primary screen (AID 487;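 active = visually confirmed hit in the image check and inhibition above 20%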;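 as to inhibition: signal is fraction of cell area covered by stained E-selectin grains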;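 as to nuclei count: 100% = median nuclei count of all wells on the same plate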). The conditions noted are these: HUVEC TNFalpha-induced E-selectin immunofluorescence imaging, at 2 µM; inhibition: stronger effect = higher value; nuclei count: measured here: cell number, toxicity.
The nature of experiment [2]: Primary imaging screen for DUSP6 inhibitors that restore phospho-Erk in transfected HeLa cells, chemical complementation (AID 609;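 active = compounds giving at least 50% inhibition in the cell-based MKP-3 phosphatase rescue imaging test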;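 as to inhibition: phospho-Erk level distribution per well compared with pooled transfected vehicle control wells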). The conditions noted are these: HeLa MKP-3 transfected, phospho-Erk imaging KS statistic, at 10 µM, cells stimulated with TPA for 15 min.
Experiment [3] deals with Dual specificity protein phosphatase 6 (Homo sapiens) (UniProt Q16828). The description is as above. The conditions noted are these: HeLa MKP-3 transfected, phospho-Erk imaging KS statistic; at 10 µM; stronger effect = higher value; cells stimulated with TPA for 15 min.
The target in experiment [4] is Voltage-gated potassium channel subunit beta-2 (Rattus norvegicus) (UniProt P62483). Put plainly: inhibitors of rat Kvbeta2 reductase activity – biochemical, NADPH fluorescence, primary screen (AID 622;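 active = fluorescence slope higher than the sample average by over 3 SD, cut at about -0.22 in these data, passing the limit was not always enough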;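 also: slope of raw intensity against log time taken from 70 to 1610 s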). Conditions: recombinant KvBeta, 4-cyanobenzaldehyde reduction, at 10 µM, stronger effect = higher value.
The target is the same in experiment [5]. Kind of experiment: enhancers of rat Kvbeta2 NADPH turnover – biochemical, NADPH fluorescence, primary screen (AID 623).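 Also: fluorescence intensity change per second fitted from 20 to 320 s.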 Conditions: Recombinant KvBeta, NADPH fluorescence decrease slope, 10 min; at 10 µM; stronger effect = lower value.
Experiment [6] addresses Muscarinic acetylcholine receptor M4 (Homo sapiens) (UniProt P08173). Put plainly: M4-linked GIRK flux change, two-sided – cell-based, HEK293 M4/GIRK, thallium flux, BTC-AM, M4 allosteric agonist project, primary screen (AID 625;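 active = fluorescence slope after compound addition differing from the mean of all tested samples at 99.7% confidence, mostly higher but some lower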;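 also: thallium influx through GIRK channels coupled to M4 in HEK293 cells with BTC-AM dye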). The conditions noted are these: at 10 µM, actives lie on both sides.
The nature of experiment [7]: inhibitors of larval lipid processing in zebrafish, primary screen, whole organism, PED6 fluorescence, gall bladder and intestine (AID 686;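 active = a full or partial loss of lipid-probe fluorescence in the fish gall bladder, intestine or both, judged by eye; inactive = no fluorescence loss, or compound toxic to the fish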;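 also: larvae 5 to 7 days old with five fish per well; signal comes from phospholipase A2 cleavage of quenched PED6 carried via bile; overnight exposure to compound and PED6 before scoring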). Conditions: Zebrafish larvae PED6 lipid processing, fluorescence scoring; screened at 20 µM (by protocol).
Experiment [8] is described as follows: loss of swimming-algae plug formation – whole organism, Chlamydomonas reinhardtii, WT vs cilia-less mutant, absorbance, 96-well, primary screen (AID 463189;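 active = inhibition at or above 50% relative to wild type and mutant plate controls; inactive = inhibition below 50%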;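 also: 0% = wild type cc124 cells in DMSO and 100% = ciliumless bld1 mutant cells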). Conditions: Chlamydomonas reinhardtii gravitaxis, OD600 absorbance, 2 days; at 10 µM; stronger effect = higher value.
Setting [9] is: measured here: cell density z-score.
Where [10] appears, read: measured here: nuclear c-Myc green intensity z-score.
The mark [11] stands for this setting: measured here: nuclear pErk red intensity z-score, stronger effect = higher value.

Calls of active or inactive are those of the source.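 The calls were made as follows, unless noted: active = NADPH fluorescence slope more negative than the mean of all samples by about 3 SD, 99.7% confidence; inactive = the rest.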

Dual specificity protein phosphatase 6 (Homo sapiens), sequence (Q16828 whole entry, looked up): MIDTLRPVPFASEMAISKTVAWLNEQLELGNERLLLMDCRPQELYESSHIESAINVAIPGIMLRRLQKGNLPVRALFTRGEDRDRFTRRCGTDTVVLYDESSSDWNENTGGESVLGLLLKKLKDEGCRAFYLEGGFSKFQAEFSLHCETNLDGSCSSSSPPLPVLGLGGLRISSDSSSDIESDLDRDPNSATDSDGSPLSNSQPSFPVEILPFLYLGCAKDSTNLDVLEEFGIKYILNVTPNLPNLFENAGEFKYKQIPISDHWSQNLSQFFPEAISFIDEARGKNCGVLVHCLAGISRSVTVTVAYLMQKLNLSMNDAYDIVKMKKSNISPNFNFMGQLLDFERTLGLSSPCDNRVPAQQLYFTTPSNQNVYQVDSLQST
Voltage-gated potassium channel subunit beta-2 (Rattus norvegicus), sequence (P62483 whole entry, looked up): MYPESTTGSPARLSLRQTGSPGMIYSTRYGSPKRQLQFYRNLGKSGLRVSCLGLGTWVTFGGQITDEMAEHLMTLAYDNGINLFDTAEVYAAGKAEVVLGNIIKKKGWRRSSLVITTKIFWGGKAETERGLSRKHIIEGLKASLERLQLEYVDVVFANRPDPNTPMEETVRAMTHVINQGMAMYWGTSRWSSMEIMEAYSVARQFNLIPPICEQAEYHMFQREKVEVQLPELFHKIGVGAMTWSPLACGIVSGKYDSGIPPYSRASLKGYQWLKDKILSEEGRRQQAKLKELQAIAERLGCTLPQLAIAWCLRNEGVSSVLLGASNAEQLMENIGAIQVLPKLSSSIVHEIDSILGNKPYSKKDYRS
Muscarinic acetylcholine receptor M4 (Homo sapiens), sequence (P08173 whole entry, looked up): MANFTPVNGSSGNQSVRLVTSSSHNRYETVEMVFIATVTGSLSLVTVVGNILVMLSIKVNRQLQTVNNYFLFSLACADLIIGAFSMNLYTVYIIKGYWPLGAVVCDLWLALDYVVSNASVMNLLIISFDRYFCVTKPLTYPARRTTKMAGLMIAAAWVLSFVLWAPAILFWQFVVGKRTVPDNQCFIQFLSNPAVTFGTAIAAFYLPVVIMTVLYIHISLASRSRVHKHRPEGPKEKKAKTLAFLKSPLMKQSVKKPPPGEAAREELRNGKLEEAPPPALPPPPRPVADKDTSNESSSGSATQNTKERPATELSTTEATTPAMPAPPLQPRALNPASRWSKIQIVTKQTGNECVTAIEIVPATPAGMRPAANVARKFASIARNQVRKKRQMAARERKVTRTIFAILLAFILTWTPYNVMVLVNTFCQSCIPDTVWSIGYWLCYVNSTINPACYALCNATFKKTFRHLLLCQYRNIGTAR

What is called inhibition is the change of the read-out against control, counted positive when it falls. Take `Cc1cc(C)n(C(=O)CNC(=O)c2cccs2)n1`: the results for the inhibition in experiment [1], in experiment [3] and in experiment [8] were -109% (inactive), 7.48% (inactive) and 16.6% (inactive), respectively. In experiment [1], the nuclei count came to 182%. The results for the z-score in experiment [2] (setting [9]), in experiment [2] (setting [10]) and in experiment [2] (setting [11]) were 0.591, -1.67 and -0.663, respectively. In addition, the fluorescence slope was -0.404 (inactive) in experiment [4] and 0.00505 (inactive) in experiment [6]. The NADPH fluorescence slope in experiment [5] was -3.1e-05 (inactive). In addition, the call in experiment [7] was inactive.

Regarding `CCCCCOc1ccc(Cl)cc1CN1CCOCC1`, the inhibition is -77.3% (inactive) in experiment [1], 11.3% (inactive) in experiment [3] and 126% (active) in experiment [8]. The molecule also came in with a nuclei count in experiment [1] of 110%. Moreover, the z-score in experiment [2] (setting [9]) was -0.264; in experiment [2] (setting [10]) it was 0.0743; in experiment [2] (setting [11]) it was -0.781. In addition, the fluorescence slope was -0.434 (inactive) in experiment [4] and 0.00599 (inactive) in experiment [6]. Also, in experiment [5], the NADPH fluorescence slope was -2.1e-05 (inactive). Besides, the result in experiment [7] was inactive.

With `COc1cc(C(=O)NCC(=O)n2nc(C)cc2C)cc(OC)c1OC`, the inhibition in experiment [1] is 19% (inactive); in experiment [3], 20.8% (inactive); in experiment [8], -4.24% (inactive). This molecule had a nuclei count in experiment [1] of 141%. Moreover, the z-score in experiment [2] (setting [9]) was 1.48; in experiment [2] (setting [10]), 0.2; in experiment [2] (setting [11]) it was -2.19. In addition, the fluorescence slope is -0.389 (inactive) in experiment [4] and 0.00583 (inactive) in experiment [6]. Also, the NADPH fluorescence slope in experiment [5] was 7.5e-06 (inactive). The outcome in experiment [7] is “inactive; toxic”.

In the case of `COc1cc(C(=O)Nc2ccccn2)cc(OC)c1OC`, the results for the inhibition in experiment [1], in experiment [3] and in experiment [8] were -234% (inactive), -2.07% (inactive) and 6.27% (inactive), respectively. The molecule further displayed a nuclei count in experiment [1] of 165%. Further, the z-score in experiment [2] (setting [9]) was -0.193; in experiment [2] (setting [10]) it was -1.03; in experiment [2] (setting [11]), 0.79. In addition, the fluorescence slope is -0.398 (inactive) in experiment [4] and 0.00377 (inactive) in experiment [6]. Also, in experiment [5], the NADPH fluorescence slope was -5.6e-05 (inactive). Besides, in experiment [7], the call was inactive.

Turning to `COc1ccc(Cn2ccnc2)cc1Br`, the inhibition is -47% (inactive) in experiment [1], 18.9% (inactive) in experiment [3] and 109% (active) in experiment [8]. This molecule also registered a nuclei count in experiment [1] of 141%. Also, the z-score in experiment [2] (setting [9]) was -0.527; in experiment [2] (setting [10]), 1.89; in experiment [2] (setting [11]), -0.19. The fluorescence slope in experiment [4] is -0.302 (inactive); in experiment [6] it was 0.00733 (inactive). For the same molecule, the NADPH fluorescence slope in experiment [5] is 1.1e-06 (inactive). The result in experiment [7] was inactive.

For the molecule `CC1(C)CC(=O)C(C=N)=C(O)C1`, the inhibition in experiment [1] is -29.4% (inactive); in experiment [3], -3.98% (inactive); in experiment [8] it was 3.24% (inactive). In experiment [1], this molecule gave a nuclei count of 169%. Also, the z-score in experiment [2] (setting [9]) is -0.419; in experiment [2] (setting [10]), -0.908; in experiment [2] (setting [11]), 0.177. Besides, the results for the fluorescence slope in experiment [4] and in experiment [6] were -0.384 (inactive) and 0.00587 (inactive), respectively. For the same molecule, the NADPH fluorescence slope in experiment [5] is -3.8e-05 (inactive). Moreover, the outcome in experiment [7] was inactive.

Consider `COc1ccc(C(=O)C2CCCCC2=O)cc1` (stereo not given), for which the results for the inhibition in experiment [1], in experiment [3] and in experiment [8] were 43.3% (inactive), -2.07% (inactive) and 20% (inactive), respectively. The molecule also returned a nuclei count in experiment [1] of 127%. Further, the values for the z-score in experiment [2] (setting [9]), in experiment [2] (setting [10]) and in experiment [2] (setting [11]) were -0.682, -0.8 and 1.6, respectively. The fluorescence slope was -0.407 (inactive) in experiment [4] and 0.00364 (inactive) in experiment [6]. Moreover, the NADPH fluorescence slope in experiment [5] was -7e-05 (inactive). The call in experiment [7] was inactive.

As to `COc1cccc(N2CCN(c3ncnc4c3[nH]c3ccccc34)CC2C)c1` (stereo not given), the inhibition was 72.8% (inactive) in experiment [1], -7.93% (inactive) in experiment [3] and 57% (active) in experiment [8]. In experiment [1], this molecule had a nuclei count of 102%. Also, the z-score in experiment [2] (setting [9]) was -0.905; in experiment [2] (setting [10]), -0.691; in experiment [2] (setting [11]), 2.95. Moreover, the fluorescence slope in experiment [4] was -0.41 (inactive); in experiment [6], 0.00483 (inactive). Also, in experiment [5], the NADPH fluorescence slope is -8e-06 (inactive). Also, the result in experiment [7] was inactive.

With `C=CCNc1nc(C2(C)CC3(CC(C)(C)OC3=O)C(=O)O2)cs1` (stereo not given), the inhibition in experiment [1] is -142% (inactive); in experiment [3] it was -2.07% (inactive); in experiment [8], 6.21% (inactive). The molecule also had a nuclei count in experiment [1] of 155%. The values for the z-score in experiment [2] (setting [9]), in experiment [2] (setting [10]) and in experiment [2] (setting [11]) were 0.249, -0.125 and -1.68, respectively. In addition, the fluorescence slope in experiment [4] was -0.315 (inactive); in experiment [6], 0.0082 (inactive). Further, the NADPH fluorescence slope in experiment [5] was -1.4e-05 (inactive). For the same molecule, the molecule was classed as inactive in experiment [7].

As to `CCCc1nnc(SCc2ccc(OCC)cc2)n1N`, the results for the inhibition in experiment [1], in experiment [3] and in experiment [8] were -86% (inactive), 7.48% (inactive) and 28.9% (inactive), respectively. Also, in experiment [1], the nuclei count came out at 147%. In addition, the z-score in experiment [2] (setting [9]) was -0.133; in experiment [2] (setting [10]), 1.35; in experiment [2] (setting [11]), 1.37. In addition, the results for the fluorescence slope in experiment [4] and in experiment [6] were -0.421 (inactive) and 0.00481 (inactive), respectively. Further, the NADPH fluorescence slope in experiment [5] was -1.6e-05 (inactive). Besides, in experiment [7], the outcome was inactive.

Take `CC(C)(C#N)C(C)(C)c1nn[nH]n1`: the inhibition in experiment [1] was -15.5% (inactive); in experiment [3], 13.2% (inactive); in experiment [8] it was 20% (inactive). Besides, the nuclei count in experiment [1] was 72.6%. The z-score in experiment [2] (setting [9]) is 1.29; in experiment [2] (setting [10]), -0.296; in experiment [2] (setting [11]), -0.013. For the same molecule, the fluorescence slope in experiment [4] is -0.468 (inactive); in experiment [6], 0.00499 (inactive). The NADPH fluorescence slope in experiment [5] is -2.9e-05 (inactive). Besides, in experiment [7], the outcome was inactive.

Regarding `CC(C)CCOc1ccc(Cl)cc1CN1CCOCC1`, the inhibition in experiment [1] is -12.9% (inactive); in experiment [3] it was -3.98% (inactive); in experiment [8], 106% (active). The nuclei count in experiment [1] was determined as 146%. The z-score in experiment [2] (setting [9]) is -1.08; in experiment [2] (setting [10]) it was -0.136; in experiment [2] (setting [11]) it was -0.739. Besides, the fluorescence slope in experiment [4] was -0.378 (inactive); in experiment [6], 0.00465 (inactive). In experiment [5], the NADPH fluorescence slope is -7.1e-06 (inactive). In addition, in experiment [7], the outcome is “inactive; toxic”.

As for `O=C(NC1CCCCC1)[C@H](O)[C@@H](O)C(=O)NC1CCCCC1`, the inhibition in experiment [1] is -94% (inactive); in experiment [3], 5.57% (inactive); in experiment [8] it was -2.73% (inactive). This molecule also came in with a nuclei count in experiment [1] of 140%. In addition, the z-score in experiment [2] (setting [9]) was -1.12; in experiment [2] (setting [10]), 0.563; in experiment [2] (setting [11]), 0.453. Further, the fluorescence slope was -0.381 (inactive) in experiment [4] and 0.00717 (inactive) in experiment [6]. For the same molecule, the NADPH fluorescence slope in experiment [5] is -4.7e-05 (inactive). The result in experiment [7] was inactive.

For the molecule `O=C(CCN1CCc2ccccc2CC1)c1ccc2c(c1)OCCO2`, the inhibition was -194% (inactive) in experiment [1], 9.39% (inactive) in experiment [3] and 40.1% (inactive) in experiment [8]. This molecule also displayed a nuclei count in experiment [1] of 154%. Besides, the z-score in experiment [2] (setting [9]) amounted to 1.21; in experiment [2] (setting [10]) it was 0.758; in experiment [2] (setting [11]) it was 0.122. In addition, the values for the fluorescence slope in experiment [4] and in experiment [6] were -0.406 (inactive) and 0.00461 (inactive), respectively. Also, the NADPH fluorescence slope in experiment [5] is -5.2e-05 (inactive). Besides, the outcome in experiment [7] was inactive.

For the molecule `Clc1ccc2nc(N3CCNCC3)nc(-c3ccccc3)c2c1`, the inhibition in experiment [1] is 14.5% (inactive); in experiment [3] it was 7.48% (inactive); in experiment [8], 151% (active). Moreover, in experiment [1], the nuclei count was found to be 144%. The results for the z-score in experiment [2] (setting [9]), in experiment [2] (setting [10]) and in experiment [2] (setting [11]) were 0.81, -0.0975 and 1.71, respectively. The fluorescence slope in experiment [4] is -0.23 (inactive); in experiment [6] it was 0.00627 (inactive). Also, the NADPH fluorescence slope in experiment [5] is -6.4e-06 (inactive). For the same molecule, the molecule was classed as inactive in experiment [7].

Source of the values: PubChem BioAssay.
